FEN1 inh-1 = qHTS Assay for the Inhibitors of Human Flap endonuclease 1 (FEN1); Recombinant FEN1 flap cleavage, fluorescence, 15 min; P39748; actives 0.35% (n = 390,000); Potency, µM (doses to about 114 µM), most hits filed as inhibitors; further: nearly all actives have a fitted effect of over 65% in size
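Compounds are tested as a concentration series against 10 nM FEN1; after a 15 min room-temperature preincubation, 50 nM substrate starts cleavage, with plate reads at 0 and 15 min. Normalized responses are fitted by a Hill equation.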
WRN inhibitor = qHTS for Inhibitors of WRN Helicase | AID 651768, 2012 | Bifunctional 3'-5' exonuclease/ATP-dependent helicase WRN (Homo sapiens), Q14191 | actives 0.46% (n = 360,000) | WRN helicase unwinding, fluorescent forked duplex, kinetic | Potency, µM (doses to about 114 µM), usual class: inhibitors; further: nearly all actives have a fitted effect of over 55% in size
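WRN at 20 nM final preincubated with compound 15 min at room temperature; reaction started with 100 nM fluorophore/quencher forked duplex oligonucleotide and 2 mM ATP final. Unwinding followed kinetically by red fluorescence (ex 525, em 598 nm).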
POLK inh = qHTS for Inhibitors of Polymerase Kappa; DNA polymerase kappa (Homo sapiens), Q9UBT6; AID 588579, 2011; purified Pol kappa, fluorescent DNA synthesis assay, 10 min; actives 0.53% (n = 400,000); Potency, µM (top dose mostly 107 µM), hits mostly inhibitors
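Activity was followed as the change in fluorescence between reads at 0 and 10 min after starting the reaction with 50 nM substrate. Beforehand, 10 nM polymerase had been preincubated with compound for 15 min at room temperature.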
POLB inh = qHTS Assay for Inhibitors of DNA Polymerase Beta; actives 1.3% (n = 340,000); AID 485314, 2010; Potency, µM (doses to about 114 µM), usual class: inhibitors; Pol beta primer extension/strand displacement, fluorescence kinetic; P06746
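Curves were derived by four-parameter Hill fits of normalized qHTS data. The kinetic fluorescent primer-extension read was taken at 0 and 10 min after 50 nM substrate, following a 15 min room-temperature preincubation of 10 nM enzyme with compounds.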
Pol eta inh = qHTS for Inhibitors of Polymerase Eta | Potency, µM (highest dose often 114 µM), actives largely listed as inhibitors | recombinant Pol eta, fluorescent DNA replication assay | actives 1.2% (n = 390,000) | DNA polymerase eta (Homo sapiens), Q9Y253 | AID 588591, 2011
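Pol eta (10 nM) was preincubated with compounds for 15 min at room temperature, after which fluorescent replication substrate (50 nM final) was added to start the reaction. Fluorescence was read kinetically at 0 and 10 min.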
Pol iota inh = qHTS for Inhibitors of Polymerase Iota | DNA polymerase iota (Homo sapiens), Q9UNA4 | Pol iota fluorescent replication assay, 10 min | actives 1% (n = 390,000) | AID 588590, 2011 | Potency, µM (top dose mostly 115 µM), most hits filed as inhibitors
Target sequence (Q9UNA4 whole entry, looked up): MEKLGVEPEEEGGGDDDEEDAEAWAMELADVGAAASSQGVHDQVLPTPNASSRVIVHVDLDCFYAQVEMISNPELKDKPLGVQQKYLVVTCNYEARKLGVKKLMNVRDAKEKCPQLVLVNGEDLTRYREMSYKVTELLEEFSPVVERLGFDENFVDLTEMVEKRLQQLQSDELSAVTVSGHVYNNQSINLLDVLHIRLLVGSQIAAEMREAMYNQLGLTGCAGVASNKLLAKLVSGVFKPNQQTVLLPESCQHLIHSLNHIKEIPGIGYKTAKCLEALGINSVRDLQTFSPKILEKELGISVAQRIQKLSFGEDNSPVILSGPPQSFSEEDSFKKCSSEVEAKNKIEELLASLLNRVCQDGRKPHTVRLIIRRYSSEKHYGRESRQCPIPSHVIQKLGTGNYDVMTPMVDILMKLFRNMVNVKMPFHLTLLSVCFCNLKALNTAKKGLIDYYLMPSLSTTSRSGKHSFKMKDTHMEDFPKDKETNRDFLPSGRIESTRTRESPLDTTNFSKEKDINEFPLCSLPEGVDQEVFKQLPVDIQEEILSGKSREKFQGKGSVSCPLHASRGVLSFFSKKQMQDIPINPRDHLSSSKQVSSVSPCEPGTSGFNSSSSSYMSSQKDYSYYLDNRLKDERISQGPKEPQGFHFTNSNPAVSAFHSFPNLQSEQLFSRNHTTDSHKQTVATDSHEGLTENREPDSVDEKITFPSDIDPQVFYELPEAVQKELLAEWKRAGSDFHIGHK
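Pol iota at 10 nM preincubated 15 min with compounds at room temperature; reaction started with fluorescent substrate, 50 nM final. Fluorescence read kinetically at 0 and 10 min; buffer-only wells as negative control.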
FEN1 inh-2 = qHTS Assay for the Inhibitors of FEN1: Confirmatory Assay for Cherry-picked Compounds. shares compounds with FEN1 inh-1. FEN1 flap cleavage, TAMRA/BHQ2 fluorogenic DNA substrate. Potency, µM, most hits filed as inhibitors. actives 79% (n = 880); further: nearly all actives have a fitted effect of over 60% in size
A number is an active result; [ ] = remark or other dose. Most compounds without a hit are left out; they make up all but 2.4% or so of the library. The call rests on the fitted dose curve; in most records, active means well fitted curve in the direction sought with a large enough effect; inconclusive means small, poorly fitted or top-dose-only effect, or another doubt; inactive means no such curve, though single readings can be large; an effect the other way counts as inactive or inconclusive.

Results for Cc1ccc2oc(=O)c3cc(C(=O)NCCCN4CCCCCC4)sc3c2c1 ?
FEN1 inh-1: inconclusive; WRN inhibitor: inactive[11.6 µM]; POLK inh: inactive; POLB inh: inactive; Pol eta inh: inactive; Pol iota inh: 79µM; FEN1 inh-2: inconclusive

What do the screens show for `CCc1nnc(NC(=O)CSc2nnc(C3CC3)n2C)s1`?
FEN1 inh-1: inactive; WRN inhibitor: inactive; POLK inh: inactive; POLB inh: inactive; Pol eta inh: inactive; Pol iota inh: inactive

Results for C=C1C[C@@]23CC[C@H]4[C@@](C)(CCC[C@@]4(C)C(=O)OC4OC(CO)C(O)C(O)C4O)[C@@H]2CC[C@]1(OC1OC(CO)C(O)C(O)C1OC1OC(CO)C(O)C(O)C1O)C3 (stereo partly drawn) ?
POLK inh: inactive

Results for COc1ccccc1-[n+]1c(C)cc(/C=C2\Sc3ccccc3N2C)cc1C ?
FEN1 inh-1: inconclusive; WRN inhibitor: inconclusive; POLK inh: inconclusive; POLB inh: inconclusive; Pol eta inh: inconclusive; Pol iota inh: inactive; FEN1 inh-2: 38

Results for Cc1ccc2oc(=O)c(/C=C(\O)C(C)(C)C)nc2c1 ?
FEN1 inh-1: 50µM; WRN inhibitor: inactive; POLK inh: inactive; POLB inh: inactive; Pol eta inh: inactive; Pol iota inh: inactive; FEN1 inh-2: 34

What do the screens show for `COc1ccccc1CNC(=O)COC(=O)c1ccc([N+](=O)[O-])o1`?
FEN1 inh-1: inconclusive; WRN inhibitor: inactive[11.6 µM]; POLK inh: inactive; Pol eta inh: inconclusive; Pol iota inh: inconclusive; FEN1 inh-2: 30

Results for C/C(=N/NC(=O)c1ccco1)c1cccc(NC(=O)c2ccc(C)s2)c1 ?
FEN1 inh-1: inactive; WRN inhibitor: inactive[11.6 µM]; POLK inh: 89µM; POLB inh: inactive; Pol eta inh: inactive; Pol iota inh: inactive; FEN1 inh-2: inconclusive

How did O=c1cnc2cncnc2n1Cc1ccc(F)cc1 do in these assays?
POLK inh: inactive

How did COc1ccc([N+](=O)[O-])cc1NC(=S)NC(C)=O do in these assays?
FEN1 inh-1: inactive; WRN inhibitor: inactive; POLK inh: inactive; POLB inh: inactive; Pol eta inh: inactive; Pol iota inh: inactive

What do the screens show for `CCOc1cc(/C=C2\SC(=S)N(NC(=O)c3cccnc3)C2=O)ccc1O`?
FEN1 inh-1: inconclusive; WRN inhibitor: 56µM; POLK inh: inactive; POLB inh: inconclusive; Pol eta inh: inconclusive; Pol iota inh: 28µM; FEN1 inh-2: 85

How did Nc1ccc2nc(-c3cc(Cl)c(N)c(Cl)c3)[nH]c2c1 do in these assays?
FEN1 inh-1: 50µM; WRN inhibitor: inconclusive; POLK inh: inconclusive; POLB inh: inconclusive; Pol eta inh: inconclusive; Pol iota inh: inactive; FEN1 inh-2: inconclusive

How did NC(CC(=O)Nc1ccc(Oc2cc(F)c(F)cc2Br)cc1)C(=O)O (stereo not drawn) do in these assays?
POLK inh: inactive

How did C[C@H]1COC(=O)O1 do in these assays?
POLK inh: inactive

Results for COc1cc2nc(Cl)nc(NC3CCN(C)CC3)c2cc1OC ?
FEN1 inh-1: inconclusive; POLK inh: inactive; Pol iota inh: inactive

Results for C[C@H](N)C(=O)N[C@@H](Cc1ccc(F)cc1)C(=O)N[C@@H](CCCN=C(N)N)C(=O)N[C@@H](CC1CCCCC1)C(=O)N[C@@H](CCCCN=C(N)N)C(=O)N[C@@H](Cc1ccc(O)cc1)C(N)=O ?
POLK inh: inactive

What do the screens show for `O=S(=O)(O)c1ccc(N=Nc2ccccc2)cc1`?
FEN1 inh-1: inactive; WRN inhibitor: inactive; POLK inh: inactive; POLB inh: inconclusive; Pol eta inh: inactive; Pol iota inh: inactive

What do the screens show for `Cc1cc(C)c2nc3nc(C)c(C)cc3c(N)c2c1`?
FEN1 inh-1: 45µM; WRN inhibitor: inactive[11.6 µM]; POLK inh: inconclusive; POLB inh: 16µM; Pol eta inh: inactive; Pol iota inh: 32µM; FEN1 inh-2: 24

Results for COc1cccc(-c2coc3c(C)c4oc(=O)c(CC(=O)O)c(C)c4cc23)c1 ?
FEN1 inh-1: inactive; WRN inhibitor: inactive; POLK inh: inactive; POLB inh: inactive; Pol eta inh: inactive; Pol iota inh: inactive

How did Cc1cccc(C)c1NC(=O)COC(=O)c1ccc([N+](=O)[O-])o1 do in these assays?
FEN1 inh-1: inconclusive; WRN inhibitor: inactive[11.6 µM]; POLK inh: inactive; POLB inh: inactive; Pol eta inh: inconclusive; Pol iota inh: inconclusive; FEN1 inh-2: 13

How did O=C(COC(=O)c1ccc([N+](=O)[O-])o1)NCc1ccccc1 do in these assays?
FEN1 inh-1: inconclusive; WRN inhibitor: inactive; POLK inh: inactive; Pol eta inh: 50µM; Pol iota inh: inconclusive; FEN1 inh-2: 13

How did Cc1cc(Oc2ccccc2)nc(C#N)n1 do in these assays?
FEN1 inh-1: inactive; POLK inh: inactive; Pol iota inh: inconclusive

How did COc1ccccc1/C=C1\SC(=S)N(NS(=O)(=O)c2ccccc2)C1=O do in these assays?
FEN1 inh-1: inactive; WRN inhibitor: inactive; POLK inh: inactive; POLB inh: inactive; Pol eta inh: inconclusive; Pol iota inh: inactive

What do the screens show for `CN(C)C(=O)c1ccc(/C=C/c2ccnc3ccccc23)cc1`?
FEN1 inh-1: inactive; POLK inh: inactive; Pol iota inh: inactive

What do the screens show for `CC(C)C[C@H](N)C(=O)N[C@H](C(=O)N[C@@H](CCCN=C(N)N)C(=O)N[C@H](CS)C(=O)NCC(=O)N[C@@H](CCCCN)C(=O)N[C@@H](Cc1cnc[nH]1)C(=O)N[C@@H](CO)C(=O)N[C@@H](CCCN=C(N)N)C(=O)O)C(C)C`?
POLK inh: inactive

What do the screens show for `NC1CCN(c2c(F)cc3c(=O)c(C(=O)O)cn(C4CC4)c3c2Cl)C1` (stereo not drawn)?
FEN1 inh-1: 32µM; WRN inhibitor: inactive[11.6 µM]; POLK inh: inactive; POLB inh: inconclusive; Pol eta inh: inactive; Pol iota inh: inactive; FEN1 inh-2: inconclusive

How did NCCCNc1ncnc2ccc(-c3ccc4c(c3)OCO4)cc12 do in these assays?
FEN1 inh-2: 38
